The whole screen tested about 5,500 compounds, of which about 2,000 (36%) were called active. Another 18% or so got no clear call; they are omitted. Rule as the data show it: active = normalized growth mostly below about 0.91 (no sharp cut-off); inconclusive = no clear call, values can overlap the other calls; inactive = mostly above about 0.92. The list shows a part of the results.
Test: chemical genetic growth profiling, strain panel (AID 1159580);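 also: tested at 20 µM; growth read once vehicle control cultures reached saturation at 30 °C; 1 = growth at the plate median or of vehicle wells; lower values mean less growth of the strain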
Details: growth OD

Measured: normalized growth

CC(=O)O[C@H]1CC[C@@]2(C)C(=CC(=O)C3C4CCC(C(C)CCCC(C)C)[C@@]4(C)CCC32)C1 (stereo not given in full)
inactive: S. cerevisiae deletion strains, locus YAL013W, strain DEP1, hits give low values 1.01 | S. cerevisiae deletion strains, locus YAL021C, strain ccr4, hits give low values 0.992 | S. cerevisiae deletion strains, locus YAL026C, strain drs2, hits give low values 1.02 | S. cerevisiae deletion strains, locus YAL030W, strain snc1, hits give low values 0.992 | S. cerevisiae deletion strains, locus YBL061C, strain skt5, hits give low values 0.988 | S. cerevisiae deletion strains, locus YBR009C, strain hhf1, hits give low values 1.01 | S. cerevisiae deletion strains, locus YBR021W, strain FUR4, hits give low values 0.999 | S. cerevisiae deletion strains, locus YBR023C, strain chs3, hits give low values 0.985 | S. cerevisiae deletion strains, locus YBR171W, strain sec66, hits give low values 0.996 | S. cerevisiae deletion strains, locus YBR229C, strain ROT2, hits give low values 1 | S. cerevisiae deletion strains, locus YBR231C, strain swc5, hits give low values 1.02 | S. cerevisiae deletion strains, locus YBR279W, strain paf1, hits give low values 0.996 | S. cerevisiae deletion strains, locus YCL011C, strain gbp2, hits give low values 0.994 | S. cerevisiae deletion strains, locus YCL016C, strain dcc1, hits give low values 0.99 | S. cerevisiae deletion strains, locus YCL029C, strain bik1, hits give low values 0.986 | S. cerevisiae deletion strains, locus YCL061C, strain MRC1, hits give low values 1 | S. cerevisiae deletion strains, locus YCL069W, strain vba3, hits give low values 0.997 | S. cerevisiae deletion strains, locus YCR088W, strain abp1, hits give low values 0.995 | S. cerevisiae deletion strains, locus YDL005C, strain med2, hits give low values 0.971 | S. cerevisiae deletion strains, locus YDL035C, strain GPR1, hits give low values 1.02 | S. cerevisiae deletion strains, locus YDL040C, strain nat1, hits give low values 0.991 | S. cerevisiae deletion strains, locus YDL074C, strain BRE1, hits give low values 1.04 | S. cerevisiae deletion strains, locus YDL101C, strain DUN1, hits give low values 1 | S. cerevisiae deletion strains, locus YDL185W, strain tfp1, hits give low values 1.02 | S. cerevisiae deletion strains, locus YDL192W, strain arf1, hits give low values 1 | S. cerevisiae deletion strains, locus YDR001C, strain nth1, hits give low values 0.99 | S. cerevisiae deletion strains, locus YDR069C, strain doa4, hits give low values 0.992 | S. cerevisiae deletion strains, locus YDR101C, strain arx1, hits give low values 1 | S. cerevisiae deletion strains, locus YDR137W, strain rgp1, hits give low values 1.01 | S. cerevisiae deletion strains, locus YDR150W, strain NUM1, hits give low values 0.998 | S. cerevisiae deletion strains, locus YDR159W, strain sac3, hits give low values 1.01 | S. cerevisiae deletion strains, locus YDR162C, strain NBP2, hits give low values 1.01 | S. cerevisiae deletion strains, locus YDR195W, strain ref2 0.977 | S. cerevisiae deletion strains, locus YDR297W, strain sur2, hits give low values 0.995 | S. cerevisiae deletion strains, locus YDR318W, strain mcm21, hits give low values 0.978 | S. cerevisiae deletion strains, locus YDR334W, strain swr1, hits give low values 0.994 | S. cerevisiae deletion strains, locus YDR335W, strain msn5, hits give low values 0.993 | S. cerevisiae deletion strains, locus YDR388W, hits give low values 0.979 | S. cerevisiae deletion strains, locus YDR392W, strain spt3, hits give low values 0.944 | S. cerevisiae deletion strains, locus YDR502C, strain sam2, hits give low values 1 | S. cerevisiae deletion strains, locus YEL003W, strain gim4, hits give low values 1.01 | S. cerevisiae deletion strains, locus YEL037C, strain rad23, hits give low values 0.994 | S. cerevisiae deletion strains, locus YEL061C, strain CIN8 (second series), hits give low values 0.995 | S. cerevisiae deletion strains, locus YEL061C, strain CIN8, hits give low values 1 | S. cerevisiae deletion strains, locus YER015W, strain faa2, hits give low values 0.996 | S. cerevisiae deletion strains, locus YER016W, strain bim1, hits give low values 0.989 | S. cerevisiae deletion strains, locus YER110C, hits give low values 0.982 | S. cerevisiae deletion strains, locus YER111C, strain swi4, hits give low values 0.999 | S. cerevisiae deletion strains, locus YER155C, strain BEM2 (second series), hits give low values 1.01 | S. cerevisiae deletion strains, locus YER155C, strain BEM2, hits give low values 1.01 | S. cerevisiae deletion strains, locus YER167W, strain BCK2, hits give low values 1.01 | S. cerevisiae deletion strains, locus YFR010W, strain ubp6, hits give low values 1.01 | S. cerevisiae deletion strains, locus YGL078C, strain dbp3, hits give low values 1.02 | S. cerevisiae deletion strains, locus YGL086W, strain mad1, hits give low values 1.01 | S. cerevisiae deletion strains, locus YGL167C, strain pmr1, hits give low values 0.993 | S. cerevisiae deletion strains, locus YGL173C, strain kem1, hits give low values 0.978 | S. cerevisiae deletion strains, locus YGL227W, strain vid30, hits give low values 0.984 | S. cerevisiae deletion strains, locus YGL240W, strain doc1, hits give low values 1.01 | S. cerevisiae deletion strains, locus YGL248W, strain PDE1, hits give low values 0.987 | S. cerevisiae deletion strains, locus YGL253W, strain hxk2, hits give low values 0.993 | S. cerevisiae deletion strains, locus YGR135W, strain pre9, hits give low values 0.984 | S. cerevisiae deletion strains, locus YGR252W, strain gcn5, hits give low values 1.07 | S. cerevisiae deletion strains, locus YHR013C, strain ard1, hits give low values 0.994 | S. cerevisiae deletion strains, locus YHR027C, strain rpn1, hits give low values 0.994 | S. cerevisiae deletion strains, locus YHR030C, strain SLT2, hits give low values 1 | S. cerevisiae deletion strains, locus YHR079C, strain IRE1 (second series), hits give low values 0.991 | S. cerevisiae deletion strains, locus YHR094C, strain hxt1, hits give low values 0.975 | S. cerevisiae deletion strains, locus YHR129C, strain ARP1, hits give low values 0.999 | S. cerevisiae deletion strains, locus YHR142W, strain chs7, hits give low values 0.979 | S. cerevisiae deletion strains, locus YHR200W, strain rpn10, hits give low values 0.985 | S. cerevisiae deletion strains, locus YIL066C, strain RNR3, hits give low values 1 | S. cerevisiae deletion strains, locus YIL073C, strain SPO22, hits give low values 1.03 | S. cerevisiae deletion strains, locus YIL125W, strain kgd1, hits give low values 1.01 | S. cerevisiae deletion strains, locus YIR030C, strain dcg1, hits give low values 0.989 | S. cerevisiae deletion strains, locus YJL092W, strain hpr5, hits give low values 0.99 | S. cerevisiae deletion strains, locus YJL095W, strain BCK1 (second series), hits give low values 0.982 | S. cerevisiae deletion strains, locus YJL095W, strain BCK1, hits give low values 1.01 | S. cerevisiae deletion strains, locus YJL115W, strain asf1, hits give low values 0.981 | S. cerevisiae deletion strains, locus YJL129C, strain trk1, hits give low values 0.989 | S. cerevisiae deletion strains, locus YJL134W, strain LCB3, hits give low values 1.01 | S. cerevisiae deletion strains, locus YJL154C, strain vps35, hits give low values 0.999 | S. cerevisiae deletion strains, locus YJL164C, strain tpk1, hits give low values 1 | S. cerevisiae deletion strains, locus YJL166W, strain qcr8, hits give low values 0.998 | S. cerevisiae deletion strains, locus YJL168C, strain set2, hits give low values 0.976 | S. cerevisiae deletion strains, locus YJL187C, strain SWE1 (second series), hits give low values 1.01 | S. cerevisiae deletion strains, locus YJL187C, strain SWE1, hits give low values 0.991 | S. cerevisiae deletion strains, locus YJR043C, strain POL32, hits give low values 1.01 | S. cerevisiae deletion strains, locus YJR075W, strain HOC1, hits give low values 1 | S. cerevisiae deletion strains, locus YKL009W, strain mrt4, hits give low values 1.04 | S. cerevisiae deletion strains, locus YKL068W, hits give low values 1 | S. cerevisiae deletion strains, locus YKL085W, strain MDH1 (second series), hits give low values 1 | S. cerevisiae deletion strains, locus YKL085W, strain MDH1, hits give low values 1 | S. cerevisiae deletion strains, locus YKL160W, strain elf1, hits give low values 0.996 | S. cerevisiae deletion strains, locus YKR001C, strain vps1, hits give low values 1.03 | S. cerevisiae deletion strains, locus YKR026C, strain gcn3, hits give low values 0.994 | S. cerevisiae deletion strains, locus YKR091W, strain srl3, hits give low values 0.994 | S. cerevisiae deletion strains, locus YLL001W, strain dnm1, hits give low values 0.984 | S. cerevisiae deletion strains, locus YLL026W, hits give low values 1 | S. cerevisiae deletion strains, locus YLL041C, strain sdh2, hits give low values 0.993 | S. cerevisiae deletion strains, locus YLR027C, strain aat2, hits give low values 1 | S. cerevisiae deletion strains, locus YLR039C, strain RIC1, hits give low values 1.03 | S. cerevisiae deletion strains, locus YLR058C, strain SHM2, hits give low values 0.999 | S. cerevisiae deletion strains, locus YLR102C, strain apc9, hits give low values 0.975 | S. cerevisiae deletion strains, locus YLR221C, strain rsa3, hits give low values 0.983 | S. cerevisiae deletion strains, locus YLR258W, strain gsy2, hits give low values 1.01 | S. cerevisiae deletion strains, locus YLR262C, strain YPT6 (second series), hits give low values 0.996 | S. cerevisiae deletion strains, locus YLR262C, strain YPT6, hits give low values 1.02 | S. cerevisiae deletion strains, locus YLR268W, strain sec22, hits give low values 1.02 | S. cerevisiae deletion strains, locus YLR320W, strain mms22, hits give low values 0.991 | S. cerevisiae deletion strains, locus YLR330W, strain CHS5, hits give low values 1 | S. cerevisiae deletion strains, locus YLR342W, strain FKS1 (second series), hits give low values 1.03 | S. cerevisiae deletion strains, locus YLR342W, strain FKS1, hits give low values 0.993 | S. cerevisiae deletion strains, locus YLR357W, strain rsc2, hits give low values 0.983 | S. cerevisiae deletion strains, locus YLR370C, strain arc18, hits give low values 0.994 | S. cerevisiae deletion strains, locus YLR371W, strain rom2, hits give low values 0.977 | S. cerevisiae deletion strains, locus YLR384C, strain iki3, hits give low values 0.971 | S. cerevisiae deletion strains, locus YLR418C, strain cdc73, hits give low values 1.02 | S. cerevisiae deletion strains, locus YML016C, strain PPZ1, hits give low values 1 | S. cerevisiae deletion strains, locus YML032C, strain rad52, hits give low values 0.985 | S. cerevisiae deletion strains, locus YML120C, strain ndi1, hits give low values 0.997 | S. cerevisiae deletion strains, locus YML124C, strain tub3, hits give low values 0.988 | S. cerevisiae deletion strains, locus YMR058W, strain fet3, hits give low values 1 | S. cerevisiae deletion strains, locus YMR078C, strain ctf18, hits give low values 0.988 | S. cerevisiae deletion strains, locus YMR125W, strain sto1, hits give low values 0.997 | S. cerevisiae deletion strains, locus YMR129W, hits give low values 0.989 | S. cerevisiae deletion strains, locus YMR205C, strain PFK2, hits give low values 0.993 | S. cerevisiae deletion strains, locus YMR223W, strain ubp8, hits give low values 0.983 | S. cerevisiae deletion strains, locus YMR231W, strain pep5, hits give low values 1 | S. cerevisiae deletion strains, locus YMR307W, strain GAS1, hits give low values 1.07 | S. cerevisiae deletion strains, locus YNL067W, strain RPL9B, hits give low values 1.01 | S. cerevisiae deletion strains, locus YNL071W, strain lat1, hits give low values 0.994 | S. cerevisiae deletion strains, locus YNL128W, strain TEP1, hits give low values 1.04 | S. cerevisiae deletion strains, locus YNL209W, strain ssb2, hits give low values 0.997 | S. cerevisiae deletion strains, locus YNL233W, strain BNI4, hits give low values 1.01 | S. cerevisiae deletion strains, locus YNL248C, strain rpa49, hits give low values 1.01 | S. cerevisiae deletion strains, locus YNL250W, strain rad50, hits give low values 1 | S. cerevisiae deletion strains, locus YNL271C, strain bni1, hits give low values 1.01 | S. cerevisiae deletion strains, locus YNL298W, strain CLA4, hits give low values 1.01 | S. cerevisiae deletion strains, locus YNL307C, strain MCK1, hits give low values 0.985 | S. cerevisiae deletion strains, locus YNL322C, strain KRE1 (second series), hits give low values 0.983 | S. cerevisiae deletion strains, locus YNR049C, strain mso1, hits give low values 0.993 | S. cerevisiae deletion strains, locus YNR052C, strain pop2, hits give low values 0.975 | S. cerevisiae deletion strains, locus YOL006C, strain TOP1, hits give low values 1.05 | S. cerevisiae deletion strains, locus YOL012C, strain htz1 0.955 | S. cerevisiae deletion strains, locus YOL147C, strain pex11, hits give low values 0.982 | S. cerevisiae deletion strains, locus YOR001W, strain rrp6, hits give low values 1.01 | S. cerevisiae deletion strains, locus YOR061W, strain CKA2, hits give low values 1.01 | S. cerevisiae deletion strains, locus YOR069W, strain VPS5, hits give low values 1.01 | S. cerevisiae deletion strains, locus YOR070C, strain gyp1, hits give low values 0.987 | S. cerevisiae deletion strains, locus YOR080W, strain dia2, hits give low values 0.996 | S. cerevisiae deletion strains, locus YOR083W, strain WHI5, hits give low values 0.98 | S. cerevisiae deletion strains, locus YOR106W, strain vam3, hits give low values 1.01 | S. cerevisiae deletion strains, locus YOR136W, strain idh2, hits give low values 0.995 | S. cerevisiae deletion strains, locus YOR144C, strain elg1, hits give low values 0.99 | S. cerevisiae deletion strains, locus YOR184W, strain ser1, hits give low values 0.998 | S. cerevisiae deletion strains, locus YOR265W, strain rbl2, hits give low values 1 | S. cerevisiae deletion strains, locus YOR270C, strain vph1, hits give low values 0.968 | S. cerevisiae deletion strains, locus YOR290C, strain snf2, hits give low values 0.974 | S. cerevisiae deletion strains, locus YOR316C, strain cot1, hits give low values 0.977 | S. cerevisiae deletion strains, locus YPL051W, strain arl3, hits give low values 1 | S. cerevisiae deletion strains, locus YPL078C, strain atp4, hits give low values 0.995 | S. cerevisiae deletion strains, locus YPL106C, strain sse1, hits give low values 0.978 | S. cerevisiae deletion strains, locus YPL240C, strain hsp82, hits give low values 0.993 | S. cerevisiae deletion strains, locus YPL241C, strain CIN2, hits give low values 1 | S. cerevisiae deletion strains, locus YPR119W, strain clb2, hits give low values 0.982 | S. cerevisiae deletion strains, locus YPR141C, strain kar3, hits give low values 0.993 | S. cerevisiae deletion strains, locus YPR163C, strain tif3, hits give low values 0.981 | S. cerevisiae deletion strains, locus YPR167C, strain met16, hits give low values 0.984 | S. cerevisiae deletion strains, strain wtn01, hits give low values 1.05 | S. cerevisiae strains, strain wild type, hits give low values 1.01

From PubChem BioAssay AID1159580 (chemical genetic matrix, 2015)
